Assay results reported in ChEMBL document CHEMBL4513216, “Probing the Open Global Health Chemical Diversity Library for Multistage-Active Starting Points for Next-Generation Antimalarials” (ACS Infect Dis, 2020).
The campaign covered roughly 68,000 compounds. About 2,700 (4%) showed an effect of 50% or more. The sample as a whole holds a higher share of strong results than the screen did.

test system: Plasmodium berghei; assay: Screen against P. berghei liver stage (PbLuc), transformed with Luciferase, at 2uM; type: functional, HepG2; conditions: tested at 2 uM

SMILES	INHIBITION [%]
COc1ccc(F)cc1-c1ccccc1CC1(C(=O)O)CCOCC1	53.95
Cc1nn(C)c(C)c1C1CCCN1c1ncnc2[nH]ccc12 (stereo not given)	-41.8
CC(=O)c1cccc(NC(=O)CCn2nc(-c3cccs3)oc2=O)c1	15.28
COc1ccc(SC(C)C(=O)N2CCC(O)CC2)cc1 (stereo not given)	-0.39
COc1ccc(N(c2ccc(OC)cc2)c2ccc(C(=O)O)s2)cc1	14.95
O=C(Nc1cnc2n1CCCC2)C1CCCN1C1CCNCC1 (stereo not given)	-26.04
COCCN(CCN(C)C)C(=O)NC1CC1	-25.13
NC(=O)NC1(C(=O)N2CCc3c(Cl)cccc3C2)CCCCC1	42.2
CC1CCN(C(=O)[C@@H]2C[C@@H]3CCN(Cc4nccs4)C[C@H]3O2)CC1	31.76
CN(Cc1nc2ccccc2c(=O)[nH]1)C1CC(=O)N(C2CC2)C1=O (stereo not given)	-68.81
CCn1cc(N)c(-c2nnc3n2CCCC3)n1	-37.89
CCc1cc(=O)[nH]c(SCc2ccccn2)n1	8.41
O=C(O)c1cc2n(n1)CCCN(C(=O)CCc1c[nH]c3ccccc13)C2	6.72
CNC(=O)CCOC(=O)c1cccc(-n2cccn2)c1	55.25
CN1CCC(N(C)c2ccccc2CNCc2ccco2)CC1	24.6
c1ccc(CN2CCC3(CC2)Nc2ccccc2CO3)cc1	17.25
O[C@@H]1C[C@@H](c2nc(-c3ccc(OC(F)(F)F)cc3)no2)N(CC2CC2)C1	13.92
CCC(C)Oc1cc(C(=O)Nc2nnc(C(C)C)[nH]2)ccn1 (stereo not given)	38.67
Cc1n[nH]c(=O)c2c(NC(=O)CN3CCC(C)CC3)oc(C)c12	26.2
Cc1ncc2c(n1)CN(Cc1nc(Cc3ccccc3)no1)CC2	-54.44
O=C(C1CCC1)N1CCN(Cc2ccc(F)cc2)[C@H]2CS(=O)(=O)C[C@H]21	5.17
CC(C)CN1CCC2(CC1)CN(C(=O)C(C)C)C2	16.12
CSc1ccc2c(C)cc(N[C@@H](C)CO)nc2c1	71.67
CNc1[nH]nc(N)c1C(=O)Nc1ccccc1	0.86
O=C(CCNC(=O)c1ccc(Cl)cc1)NCc1nc(C2CC2)no1	60.34
COc1ccc(CN(C)Cn2cc(C)n(-c3cc(C)on3)c2=O)cc1	14.29
O=c1[nH]c(-c2ccccc2F)nc2c1CCNC2	1.4

SMILES	INHIBITION [%]
N#Cc1ccsc1N1CCC(Sc2ccncc2)C1=O (stereo not given)	35.61
CCC(C)C(=O)N(C)Cc1cc(F)ccc1N1CCC(OC)CC1 (stereo not given)	15.56
CCOCC(O)CN1CCN(C(=O)CC(C)C)CC1 (stereo not given)	-38.96
COc1ccc(-c2nnc(SC(C)C(N)=O)[nH]2)c(OC)c1 (stereo not given)	-61.3
Cc1nc(N2CCCC2)nc2c1CCN(C(=O)NC(C)C)CC2	-4.2
CS(=O)(=O)NCCNC(=O)NC1(c2ccc(F)cc2)CCCC1	52.3
Cc1nn(C)cc1-c1cc(C(F)(F)F)c2c(C)nn(CC(=O)O)c2n1	15.91
CC(C)c1nnc2n1CCN(C(=O)c1ccc3c(c1)COC3)C2	57.75
Cn1ncc2c(=O)[nH]c(CN3CCCC3CC(C)(C)C)nc21 (stereo not given)	70.27
COc1ccc(OC)c(C2CCN(C(=O)C3CCOCC3)C2)c1 (stereo not given)	48.21
CNC(=O)CCN1CCCC1c1ccccc1Br (stereo not given)	51.76
Cc1ccc(N2CCCC(NCc3cccc4c3OCCO4)C2)nn1 (stereo not given)	15.13
COc1cc(N2CC[C@@H](O)[C@@H]2Cc2cccnc2)ncn1	32.21
COc1cccc(OCC(=O)NS(=O)(=O)c2ccc(C)s2)c1	51.21
CCS(=O)(=O)N1CCC(c2nnc(C3CC3)o2)CC1	54.82
OCCc1cc(CC2(NCc3ccncc3)COC2)no1	24.64
CCNc1nc2c(s1)C(=O)CN(C(=O)NCCc1ccccc1)C2	12.31
CC(C)OCCN(Cc1cccc(O)c1)C1CCC(O)CC1 (stereo not given)	11.78
CN(CC(=O)NCC(=O)Nc1ccc(F)cc1)Cc1cccs1	69.13
Cc1nccn1CCC1CCCCN1Cc1cnc(N(C)C)nc1 (stereo not given)	-4.51
CN(C)c1nc2c(c(=O)[nH]1)CCN(C(=O)c1cccc3nccnc13)C2	-16.93
Cc1ccc2c(c1)c(CNC(=O)C1CCN(C(=O)C3CC3)CC1)nn2C	-13.72
O=C(c1c[nH]cn1)N1CCC(F)(F)C2(CCN(c3ncccn3)C2)C1 (stereo not given)	38
COCC(=O)N1CCO[C@H]2[C@H](OC)CC[C@@H]21	7.86
Cc1ccc(N2CC[C@H]3CN(C(=O)c4ccn(C)n4)C[C@H]3C2)nn1	-32.66
Cc1ccsc1CN(C)C(=O)Cn1nc(-c2ccc(F)cc2)oc1=O	51.99
O=C(CCc1cc2n(n1)CCCNC2)N1CCSCC1	-9.98

SMILES	INHIBITION [%]
Cc1ccc(CCC(=O)N2CCOCC2c2ncon2)c(C)c1 (stereo not given)	35.23
CN(C)CC1CN(C(=O)CCc2ccccc2)Cc2nccn2C1 (stereo not given)	-43.66
COc1ccnc(N2CCC(OCCN3CCCCC3)C2)n1 (stereo not given)	-53.64
COCCn1cc2c(n1)C(CNS(C)(=O)=O)OCC2 (stereo not given)	35.07
O=C1CN([C@@H]2CC[C@@H](NS(=O)(=O)c3ccc(F)cc3)[C@H]2O)CCN1	22.95
O=C(O)c1nnn(Cc2cccc(C(F)(F)F)c2)c1-c1ccccn1	55.25
Cc1cc(NC(=O)Cn2nc(C)c(C#N)c2N)ccc1Br	55.86
OCCN(Cc1nc(-c2ccc3c(c2)OCO3)no1)Cc1cccs1	-49.59
N#Cc1c(Cl)nsc1NCc1cccnc1OCC(F)(F)F	5.94
CCOc1ncnc2c1CCN(C(=O)c1ccncc1F)CC2	28.85
COc1ccc(OC)c(C2CCN(C(=O)C3CCS(=O)(=O)CC3)C2)c1 (stereo not given)	-18.57
CN(Cc1ccco1)C[C@H]1OC[C@@H]2CCN(Cc3nccs3)C[C@@H]21	-13.27
C[C@H]1CN(C(=O)c2cscn2)C[C@@]12CCN(c1ccsc1)C2=O	55.8
CN1CC(=O)N(c2ccsc2)CC12CCN(C(=O)c1ccc[nH]1)C2 (stereo not given)	53.98
CN1[C@@H]2CC[C@H]1CN(C(=O)CCc1csc(N)n1)CC2	41.86
CCN1CCC2(CC1)CC(NCc1cccs1)c1ccccc1O2 (stereo not given)	-5.2
COc1c(CNCc2ccc(N3CCCC3)nc2)c(C(C)C)nn1C	20.57
Fc1cccc(CN2CCC(c3cc4ncccc4cn3)CC2)c1F	-27.12
Cc1cc(C)n(CC2CCCN2CCS(C)(=O)=O)n1 (stereo not given)	-6.16
CNC(=O)CS(=O)(=O)C1CCN(S(=O)(=O)c2ccccc2Cl)CC1	68.69
COc1ccc([C@@H]2CN(C(=O)CS(C)(=O)=O)C[C@H]2NC(C)=O)cc1	1.85
CC(=O)c1ccc(F)cc1-c1cc(NCCO)nc2[nH]ccc12	6.85
COc1ccc(C2CCCCCN2Cc2nnc(C)o2)cc1 (stereo not given)	52.83
Cc1noc(C)c1CN1CC[C@H]2OCC[C@@]2(C(=O)NC2CCCC2)C1	-6.61
O=C(c1cnc(-c2cccnc2)nc1)N1CCC(c2ccncc2)CC1	-70.5
Cc1ccc(C(=O)N2CCc3ncc(Cn4cccn4)n3CC2)cn1	16.43
Cc1c(C2CCCN(C(=O)c3cccnc3)C2)n2c(nc1=O)CCC2 (stereo not given)	-16

SMILES	INHIBITION [%]
Cc1ccc(NCc2ncc(C(C)(C)C)o2)c(Cl)c1	-32.82
Cc1ccc(NC(=O)NCCCc2n[nH]c(N)c2C#N)cc1	33.01
CCc1nnsc1C(=O)N1CCCC1c1c(C)nn(C)c1OC (stereo not given)	-12.75
CN1CCc2c(C#N)c(NCCc3ccccc3)n3cnnc3c2C1	-30.35
CCCc1n[nH]c(C2CN(C(=O)c3ccc[nH]3)CCO2)n1 (stereo not given)	-70.51
CNC(=O)CS(=O)(=O)C1CCN(S(=O)(=O)c2ccccc2Br)CC1	27.5
O=C(c1ccc(-n2cnnn2)cc1)N1CCCC(n2ccnc2)C1 (stereo not given)	43.79
COCCn1cc2c(n1)C(CNCc1ccsc1)OCC2 (stereo not given)	30.19
CNc1cc(C)nc(C2COCCN2CCc2ccccc2)n1 (stereo not given)	-3.96
Cc1cc(C)n(C2CN(Cc3noc(-c4ccccc4)n3)C2)n1	1.34
CC(C)c1noc(CCC(=O)N2CCN(C)CC2c2ccccc2)n1 (stereo not given)	57.59
CC[C@H]1CN(S(=O)(=O)c2ccc(OC)cc2)CC[C@H]1CC(=O)O	45.73
CCc1csc(CNC2CCN(Cc3ccccc3)C2)n1 (stereo not given)	50.59
CCN1CCN(C(=O)c2scnc2C)CC1	-25.82
COCc1nc(C2CC2)nn1-c1cccc(F)c1	-1.57
Cc1nc(CN2CCC(c3nc4cc(Cl)ccc4o3)CC2)oc1C	29.16
Cc1ccc(CN2CCNC(C(=O)NC3CC3)C2)cc1C (stereo not given)	2.6
Cn1c(=O)[nH]c(=O)c2c1nc1n2CC(c2ccc(Cl)cc2)O1 (stereo not given)	13.01
CCn1nc(C)c(NC(=O)CN2CC[C@H](CO)[C@@H](O)C2)c1C	7.29
CCn1c(CN(C)C)nnc1C1CCN(Cc2ccc(Cl)cc2F)CC1	-12.75
Cc1noc(C)c1CC(=O)N1CCCN(Cc2cscn2)CC1	25.74
c1ccc(-c2nc(CCNC3CCOC4(CCOCC4)C3)no2)cc1 (stereo not given)	58.53
COc1cc(C2c3c(n[nH]c3C)N=C3COC(=O)C32)cc2c1OCO2 (stereo not given)	-41.64
Cc1ncc2c(n1)CN(Cc1nc(-c3ccsc3)oc1C)CC2	31.05
